Laboratory results reported in PubChem BioAssay AID1159580 (chemical genetic matrix, 2015).
Screen size: about 5,500 compounds; about 2,000 (36%) were called active. Inconclusive results (about 18%) are left out. No stated cut-off is given here; in the data, active means normalized growth mostly below about 0.91 (no sharp cut-off); inconclusive means no clear call, values can overlap the other calls; inactive means mostly above about 0.92. The list shows a part of the results.

Test: chemical genetic growth profiling, strain panel (AID 1159580);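 further: tested at 20 µM; growth read once vehicle control cultures reached saturation at 30 °C; 1 = growth at the plate median or of vehicle wells; lower values mean less growth of the strain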
Conditions: growth OD
[1] = S. cerevisiae deletion strains, locus YAL013W, strain DEP1, active compounds read low
[2] = S. cerevisiae deletion strains, locus YGR078C, strain PAC10, active compounds read low
[3] = S. cerevisiae deletion strains, locus YJR075W, strain HOC1, active compounds read low
[4] = S. cerevisiae deletion strains, locus YMR307W, strain GAS1, active compounds read low
[5] = S. cerevisiae deletion strains, locus YNL153C, strain GIM3, active compounds read low

Measured: normalized growth

Cc1oc(-c2ccccc2)cc1C(=O)N1CCN(c2ccc(C(F)(F)F)cn2)CC1
inactive: S. cerevisiae deletion strains, locus YBR229C, strain ROT2, active compounds read low 0.961 | S. cerevisiae deletion strains, locus YCL061C, strain MRC1, active compounds read low 0.984 | S. cerevisiae deletion strains, locus YDL101C, strain DUN1, active compounds read low 1 | S. cerevisiae deletion strains, locus YDR150W, strain NUM1, active compounds read low 0.858 | S. cerevisiae deletion strains, locus YEL061C, strain CIN8, active compounds read low 0.947 | [2] 0.963 | S. cerevisiae deletion strains, locus YHR087W, strain rtc3, active compounds read low 0.935 | S. cerevisiae deletion strains, locus YJL187C, strain SWE1, active compounds read low 0.988 | S. cerevisiae deletion strains, locus YJR043C, strain POL32, active compounds read low 0.98 | [3] 0.964 | S. cerevisiae deletion strains, locus YLR039C, strain RIC1, active compounds read low 0.876 | S. cerevisiae deletion strains, locus YLR058C, strain SHM2 (second series), active compounds read low 0.977 | S. cerevisiae deletion strains, locus YLR262C, strain YPT6, active compounds read low 0.941 | S. cerevisiae deletion strains, locus YML094W, strain GIM5, active compounds read low 0.875 | S. cerevisiae deletion strains, locus YMR219W, strain ESC1, active compounds read low 0.975 | S. cerevisiae deletion strains, locus YMR263W, strain SAP30, active compounds read low 0.919 | [4] 0.762 | [5] 0.978 | S. cerevisiae deletion strains, locus YNL322C, strain KRE1, active compounds read low 0.984 | S. cerevisiae deletion strains, locus YOL006C, strain TOP1, active compounds read low 0.795 | S. cerevisiae strains, strain wild type, active compounds read low 0.957
active: [1] 0.86 | S. cerevisiae deletion strains, locus YHR030C, strain SLT2, active compounds read low 0.433 | S. cerevisiae deletion strains, locus YLR085C, strain ARP6, active compounds read low 0.663 | S. cerevisiae deletion strains, locus YNL298W, strain CLA4 (second series), active compounds read low 0.826 | S. cerevisiae deletion strains, locus YNR030W, strain Alg12, active compounds read low 0.823 | S. cerevisiae deletion strains, locus YPL055C, strain LGE1, active compounds read low 0.709 | S. cerevisiae deletion strains, locus YPR135W, strain CTF4, active compounds read low 0.497

NCCNC(=O)c1ncsc1-c1cccc(F)c1
inactive: [1] 1.02 | S. cerevisiae deletion strains, locus YAL040C, strain CLN3, active compounds read low 0.986 | S. cerevisiae deletion strains, locus YCL061C, strain MRC1 (second series), active compounds read low 0.991 | S. cerevisiae deletion strains, locus YDR363W, strain ESC2, active compounds read low 1.02 | S. cerevisiae deletion strains, locus YER002W, strain NOP16, active compounds read low 1 | [2] 0.989 | [3] 1.01 | [4] 1 | S. cerevisiae deletion strains, locus YNL128W, strain TEP1, active compounds read low 0.99 | [5] 0.983 | S. cerevisiae deletion strains, locus YNL175C, strain NOP13, active compounds read low 0.984 | S. cerevisiae deletion strains, locus YNL197C, strain WHI3, active compounds read low 0.989 | S. cerevisiae deletion strains, locus YNL224C, strain SQS1, active compounds read low 0.996 | S. cerevisiae deletion strains, locus YOR083W, strain WHI5 (second series), active compounds read low 0.974
